Test results from PubChem BioAssay AID588342 (National Center for Advancing Translational Sciences (NCATS), 2011).
The campaign covered roughly 360,000 compounds. About 25,000 (6.9%) were called active. About 9% were inconclusive and are not listed. This is one part of a sample in which actives are shown more often than they occur. A number with no mark means an inactive call. Calls follow the shape of the dose curve; as a rule, active = well fitted inhibition curve with a large enough effect; inconclusive = small, poorly fitted or top-dose-only effect; inactive = flat fitted curve, though single readings scatter.

Each molecule was assayed against Luciferin 4-monooxygenase (Photinus pyralis) (UniProt P08659) (assay: qHTS profiling assay for firefly luciferase inhibitor/activator using purifed enzyme and Km concentrations of substrates (counterscreen for miR-21 project)). Conditions: purified FLuc, luminescence inhibition; series mostly up to 57.5 µM; activity change, negative = inhibition: at the top concentration.
Luciferin 4-monooxygenase (Photinus pyralis), sequence (P08659 whole entry, looked up): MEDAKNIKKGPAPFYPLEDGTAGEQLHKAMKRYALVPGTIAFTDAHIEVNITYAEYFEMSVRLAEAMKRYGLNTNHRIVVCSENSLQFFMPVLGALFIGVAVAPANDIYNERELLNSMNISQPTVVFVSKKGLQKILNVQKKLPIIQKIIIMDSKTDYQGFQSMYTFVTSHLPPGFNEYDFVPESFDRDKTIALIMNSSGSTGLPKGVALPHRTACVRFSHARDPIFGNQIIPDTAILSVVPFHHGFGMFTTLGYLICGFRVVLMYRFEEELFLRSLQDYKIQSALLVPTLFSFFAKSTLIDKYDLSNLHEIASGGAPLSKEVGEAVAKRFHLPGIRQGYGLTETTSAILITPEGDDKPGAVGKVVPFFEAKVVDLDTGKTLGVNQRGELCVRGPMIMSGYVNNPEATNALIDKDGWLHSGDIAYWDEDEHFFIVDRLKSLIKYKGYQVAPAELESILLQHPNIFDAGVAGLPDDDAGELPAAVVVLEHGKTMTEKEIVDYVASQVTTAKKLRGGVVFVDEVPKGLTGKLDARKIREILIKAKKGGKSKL
Summary of the method: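 Purified P. pyralis luciferase, 10 nM final, with Km-level 10 uM D-luciferin and 10 uM ATP in 50 mM Tris acetate pH 7.5, 10 mM Mg acetate, 0.01% Tween-20, 0.05% BSA; 6-point qHTS titration about 60 µM downward; luminescence read.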
Also: nearly all actives have a fitted effect of over 55% in size.
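For activity change, negative = inhibition in this document: plate controls were vehicle for no effect and reference inhibitor for full effect.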
Potency is read from the fitted curve at half-maximal effect.

Compound	activity change, negative = inhibition [%]	Potency
CCCC12CN3CC(C)(CN(C1)C3c1ccccc1Cl)C2=O (stereo unspecified)	-2.81	
Cc1ccccc1OCc1nnc(SCC(=O)N2c3ccccc3Sc3ccc(Cl)cc32)o1	2.4	
COc1ccc(CN2C(=O)C(C)S/C2=N/N=C/c2ccco2)cc1 (stereo unspecified)		15.1 µM (active)
Nc1cc(C(F)(F)F)ccc1N1CCOCC1	-1.06	
CC1Cc2cc(S(=O)(=O)CCC(=O)Nc3ccc(F)c(Cl)c3)ccc2N1C(=O)C1CC1 (stereo unspecified)	-7.53	
CCc1cc(CNC(=O)CC2C(=O)NCCN2CC2CCCCC2)on1 (stereo unspecified)	3.31	
Cc1cc(C)cc(NC(c2nnc(-c3cccc(F)c3)o2)c2ccc(F)cc2Cl)c1 (stereo unspecified)	0.751	
COc1ccc(CNc2nc(-c3ccccc3)nn2C(=O)c2ccccc2OC)cc1	3.74	
COc1ccc2nc(SCC(=O)Nc3c(C)cc(C)cc3C)[nH]c2c1	6.49	
Cc1ccc(-n2[nH]c(C)c(/C=N/NC(=O)c3cccc([N+](=O)[O-])c3)c2=O)cc1C		0.426 µM (active)
O=C(Nc1nc(-c2cccnc2)cs1)c1ccccc1F	-6.48	
COc1cc(/C=N\NC(=O)C2C(=O)NCC2c2ccccc2)cc(OC)c1O (stereo unspecified)	5.59	
O=C(Nc1cc(C(F)(F)F)ccc1Cl)c1cc2nc(-c3ccc4c(c3)OCO4)cc(C(F)(F)F)n2n1	4.73	
CCCCCOC(=O)NCCOC(=O)Nc1ccc(C(=O)OCC)cc1	-4.13	
COc1ccc(C(=O)NNC(=S)NC(=O)c2ccccc2)cc1	-0.103	
CC(C)(C)c1csc(NC2=NS(=O)(=O)c3ccccc32)n1		1.51 µM (active)
Cn1c2ccccc2c(=O)c2c(=O)n(Cc3ccco3)c(COc3ccccc3)nc21	-6.43	
CCOC(=O)C(Cc1ccccc1)NC(=O)CCc1c(C)nc2c(c(C)nn2-c2ccc(C)c(C)c2)c1C (stereo unspecified)	-1.42	
Cc1cc(C)nc(Nc2n[nH]c(-c3ccccc3N)n2)n1		0.953 µM (active)
Cn1nnnc1SCCCNCc1cccc(OCc2ccc(Cl)cc2)c1	5.77	
Cc1nn(-c2nc(-c3ccccc3)cc(C(F)(F)F)n2)c(C)c1Cl	-10.5	
COCCCNC(NC(=O)c1ccc(OC)cc1)C(Cl)(Cl)Cl (stereo unspecified)	-0.556	
COc1ccccc1/C=N/N1CCN(Cc2ccccc2Cl)CC1	-1.85	
COC(=O)CNS(=O)(=O)c1ccc(OC)cc1	-0.286	
CCN1CCN(CCCNC(=O)c2cnn(-c3ccc(C)cc3C)c2C2CCN(C(=O)OC(C)(C)C)CC2)CC1	-2.56	
CCn1c(SCC(=O)N(C)C2CCS(=O)(=O)C2)nnc1-c1cccs1 (stereo unspecified)	0.145	

Compound	activity change, negative = inhibition [%]	Potency
COc1cccc2c(N/N=C/c3ccco3)cc(C)nc12	-6.22	
CCCCSc1nnc2c(n1)OC=Nc1ccccc1-2		23.9 µM (active)
COc1ccc2c(c1)CCc1c(C(=O)Nc3c(C)n(C)n(-c4ccccc4)c3=O)noc1-2		23.9 µM (active)
CC(OC(=O)/C=C/c1ccccc1)C(=O)Nc1ccc(C(N)=O)cc1 (stereo unspecified)	0.893	
CCCC(=O)N(CCN1CCOCC1)c1nc2ccc(OCC)cc2s1	-9.15	
COc1ccc(/C=C2\N=C3CCCN3C2=O)cc1		15.1 µM (active)
Cc1cccc(NC(c2cccc(F)c2)c2ccc3ccc(C)nc3c2O)n1 (stereo unspecified)	-0.966	
Cc1ccccc1C(=O)Nc1nnc(S(=O)(=O)N(C)c2ccc(Cl)cc2)s1	-8.25	
Cc1ccc(CN(C(=O)c2ccccc2[N+](=O)[O-])c2ccccn2)cc1	2.1	
COCCn1c(C)cc(C(=O)CSc2nc3ccccc3c(=O)n2C(C)COC)c1C (stereo unspecified)	-12.6	
COc1ccc2oc(N)c(C=O)c(=O)c2c1	-4.85	
Cc1ccc(NC(=O)CSc2nc(CSc3ccc(C)cc3)cc(=O)[nH]2)cc1		21.3 µM (active)
CCOC(=O)CCc1c(C)c2ccc(OCc3nn[nH]n3)c(C)c2oc1=O		15.1 µM (active)
O=C(NC1CC1)c1cccc(Br)c1	0.544	
Cc1cc([N+](=O)[O-])ccc1NC(=O)C1CCCO1 (stereo unspecified)	-6.26	
COc1ccc(Cn2c(=S)[nH]c3cc(C(=O)N4CCCCC4)ccc3c2=O)cc1	4.8	
Cc1ccc(CSc2nc3cccnc3n2Cc2ccc(C(=O)NC3CC3)cc2)cc1		0.379 µM (active)
COC(=O)c1c(NC(C)=O)sc(C(=O)Nc2ccccc2OC)c1C	-3.92	
CC1CCN(CC(=O)c2c[nH]c3ccccc23)CC1	-0.382	
COC(=O)c1ccc(NC(=O)c2cc(Cl)ccc2OC)cc1	-7.08	
CCN1C(=S)N[C@@H](c2cccc(C(F)(F)F)c2)C(C(=O)OC)=C1C	0.99	
O=C(CSc1nccn1Cc1ccc(F)cc1)NCc1ccccc1	1.89	
COc1ccc(-c2nnc(SCC(=O)Nc3ccc(C(C)C)cc3)nc2-c2ccc(OC)c(OC)c2)cc1OC	4.68	
O=C(Nc1ccccc1N1CCCC1)c1ccc(F)c(S(=O)(=O)N2CCOCC2)c1	0.53	
Cc1ccc(OCC(=O)Nc2ccc(Cl)c(-c3nc4ccccc4[nH]3)c2)cc1C	-14.1	
N/C(=N\OC(=O)CC1CCCCC1)c1ccccc1		2.13 µM (active)

Compound	activity change, negative = inhibition [%]	Potency
COc1ccc(NC(=O)CCNS(=O)(=O)c2ccc3c(c2)CCCC(=O)N3)cc1Cl	-9.31	
O=C(Cn1nc(Cc2cccnc2)c2ccccc2c1=O)N1CCN(c2ccccc2F)CC1	-2.35	
COc1ccc(OC)c(NC(=O)CN2CCCN(Cc3cc(C)ccc3C)S2(=O)=O)c1	-1.23	
COc1cc(OC)cc(C(=O)NCCc2csc3nc(-c4ccccc4F)nn23)c1	-7.94	
CCOc1ccc2[nH]c(C(=O)N/N=C/c3cccc(OC)c3OC)cc2c1		15.1 µM (active)
O=S(=O)(c1cccc(-c2nnc3n2CCCCC3)c1)N1CCOCC1	-2.77	
Cc1cnc(C(=O)OCC(=O)N2CCc3ccccc32)cn1	-1.84	
CCc1ccc2oc(-c3ccc(C)c(NC(=O)/C=C/c4ccco4)c3)nc2c1		3.01 µM (active)
Cc1ccc(Oc2c(C(F)(F)F)oc3c(CN4CCCCC4)c(O)ccc3c2=O)cc1	-0.577	
CCC1CCCCN1C(=S)Nc1ccc(S(=O)(=O)Nc2ncccn2)cc1 (stereo unspecified)	2.39	
CCn1c(/C=N/NC(=O)c2ccc(OC)cc2)nc2ccccc21		13.5 µM (active)
O=C(CSc1nc(=O)n2ccccc2n1)Nc1ccc2c(c1)OCCO2	-14.3	
Cc1ccc(C(=O)NNC(=O)c2cc3cc4ccccc4nc3s2)cc1	2.41	
COc1cccc(C(=O)N(Cc2cccc(Cl)c2)Cc2ccco2)c1	-3.28	
O=C(N/N=C\c1cccnc1)c1cc(-c2ccccc2)nc2c(Cl)cccc12	-16.6	
COc1cc(OC)c(OC)cc1/C=C/c1nc2ccccc2c(=O)n1-c1ccc(Br)c(C)c1	-10	
Cc1cccc(NC(=O)CN2CCN(CC(=O)NCC3(N4CCCCC4)CCCCC3)CC2)c1C	6.22	
CC(=O)c1ccc(NC(c2ccc(F)cc2)c2nnc(-c3ccccc3)o2)cc1 (stereo unspecified)	-2.01	
O=C(CCS(=O)(=O)Cc1ccccc1)Nc1ccc2c(c1)OCCO2	-1.15	
Cc1cccc(Nc2nc(-c3ccccc3)cs2)n1		3.79 µM (active)
Cc1ccc(S(=O)(=O)N2CCCc3cc(NS(=O)(=O)c4cc(C)ccc4C)ccc32)cc1	-7.12	
O=C(Nc1ccc2c(c1)CCC2)c1cccc(S(=O)(=O)Nc2ccccc2Cl)c1		21.3 µM (active)
COc1cc(OC)c(NC(=O)N2CC3CCCN3c3ccccc32)cc1Cl (stereo unspecified)	-9.36	
Cc1cc(C)c(C#N)c(SCC(=O)N(CC(C)C)C2CCS(=O)(=O)C2)n1 (stereo unspecified)	0.183	
O=C(Cn1ncc2c3ccccc3n(Cc3ccccc3)c2c1=O)NCCCN1CCOCC1	1.27	
Cc1nnc(SCc2ccc(C(=O)c3ccc(Cl)cc3)o2)n1-c1ccccc1		15.1 µM (active)

Compound	activity change, negative = inhibition [%]	Potency
CC(=C/c1ccccc1)/C=N/NC(=O)c1cc(C)oc1C		1.35 µM (active)
CCOc1ccccc1NC(=O)C1CCCN(S(=O)(=O)c2cn(C)cn2)C1 (stereo unspecified)	-5.71	
O=C(CSCc1ccc(Cl)cc1)N1CCN(Cc2ccc3c(c2)OCO3)CC1	1.28	
CC(=O)c1ccc2c(c1)c1ccccc1n2CC(C)C	-4.18	
Cc1ccccc1NC(=O)NCc1ccco1	-3.59	
CN(C)c1ccc(NC(=S)N(CCc2ccccc2)C2CC(=O)N(c3c(Cl)cccc3Cl)C2=O)cc1 (stereo unspecified)	-2.16	
COc1cccc(NC(=O)N2C3CCCC2CC(NC(C)=O)C3)c1 (stereo unspecified)	0.0264	
Cc1ccc(C(C)C)c(OCCSc2nc3ccccc3n2CC(=O)O)c1	-0.728	
Cc1ccc(NC(=O)COc2ccc(/C=C3/NC(=O)NC3=O)cc2)cc1	-5.63	
O=C(CN1CCCCC1)Nc1ccccc1C(=O)NC1CC1	-9.75	
Oc1cc(O)c2c(c1)OC(c1ccc(O)c(O)c1)C(O)C2 (stereo unspecified)	5.83	
COc1ccc2c(c1)c(=O)c(C(=O)c1ccccc1)cn2CC(=O)Nc1ccc2c(c1)OCCO2	-2.53	
COC(=O)c1cc(OC)c(OC)cc1NC(=O)CSc1ccc(C)cc1	0.552	
COC(=O)c1cnc(N2CCN(c3ccccc3OC)CC2)c2ccccc12	2.92	
COc1ccc(Cl)cc1NC(=O)CSc1nc(-c2cccs2)cc(C(F)(F)F)n1	-4.96	
COC(=O)C1CCN(C(=O)c2ccc3oc(Cc4ccc(Cl)cc4)nc3c2)CC1	1.04	
CCOC(=O)c1cc2cc3ccccc3cc2oc1=O		9.53 µM (active)
Cc1nnc(N2CCC(C(=O)Nc3ccc(F)cc3)CC2)c2nn(-c3ccc(Cl)cc3)c(C)c12	0.139	
CC(=O)N1CCc2cc(Br)cc(S(=O)(=O)CCC(=O)NCCc3ccc(Cl)cc3)c21	-10.7	
O=C(CCNC(=O)c1ccc(Br)cc1)NCC(c1ccco1)N1CCCCC1 (stereo unspecified)	1.69	
Cc1cccc(CC(=O)N2CC(=O)Nc3ccc(F)cc3C2c2ccccc2)c1 (stereo unspecified)	-1.47	
NC(=O)C1CCN(C(=O)c2cccc(NC(=O)c3nsc4ccccc34)c2)CC1		12 µM (active)
Cc1cccc[n+]1CC(=O)c1ccccc1	-0.244	
